About 820 (0.83%) of roughly 99,000 compounds were called active. The full list was thinned out, with actives kept by preference. A number with no mark means an inactive call.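 The calls were made as follows: active = Z-score of -3 or lower, scaled per plate to the spread of control and sample wells; inactive = z-score above -3.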

This assay deals with Protein-tyrosine kinase 2-beta (Homo sapiens) (UniProt Q14289). The experiment in a line: Pyk2 FERM oligomerization blockers – Q293 cells, FERM NanoBiT luminescence, HTS, primary screen (AID 1347419).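 Also: the deposit names both 25 µM and 10 µM; negative z-score means lost luminescence so less FERM oligomerization.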 More on the design: dose or concentration left out as unconfirmed. As to conditions: hits give low values.
Protein-tyrosine kinase 2-beta (Homo sapiens), sequence (Q14289 whole entry, looked up): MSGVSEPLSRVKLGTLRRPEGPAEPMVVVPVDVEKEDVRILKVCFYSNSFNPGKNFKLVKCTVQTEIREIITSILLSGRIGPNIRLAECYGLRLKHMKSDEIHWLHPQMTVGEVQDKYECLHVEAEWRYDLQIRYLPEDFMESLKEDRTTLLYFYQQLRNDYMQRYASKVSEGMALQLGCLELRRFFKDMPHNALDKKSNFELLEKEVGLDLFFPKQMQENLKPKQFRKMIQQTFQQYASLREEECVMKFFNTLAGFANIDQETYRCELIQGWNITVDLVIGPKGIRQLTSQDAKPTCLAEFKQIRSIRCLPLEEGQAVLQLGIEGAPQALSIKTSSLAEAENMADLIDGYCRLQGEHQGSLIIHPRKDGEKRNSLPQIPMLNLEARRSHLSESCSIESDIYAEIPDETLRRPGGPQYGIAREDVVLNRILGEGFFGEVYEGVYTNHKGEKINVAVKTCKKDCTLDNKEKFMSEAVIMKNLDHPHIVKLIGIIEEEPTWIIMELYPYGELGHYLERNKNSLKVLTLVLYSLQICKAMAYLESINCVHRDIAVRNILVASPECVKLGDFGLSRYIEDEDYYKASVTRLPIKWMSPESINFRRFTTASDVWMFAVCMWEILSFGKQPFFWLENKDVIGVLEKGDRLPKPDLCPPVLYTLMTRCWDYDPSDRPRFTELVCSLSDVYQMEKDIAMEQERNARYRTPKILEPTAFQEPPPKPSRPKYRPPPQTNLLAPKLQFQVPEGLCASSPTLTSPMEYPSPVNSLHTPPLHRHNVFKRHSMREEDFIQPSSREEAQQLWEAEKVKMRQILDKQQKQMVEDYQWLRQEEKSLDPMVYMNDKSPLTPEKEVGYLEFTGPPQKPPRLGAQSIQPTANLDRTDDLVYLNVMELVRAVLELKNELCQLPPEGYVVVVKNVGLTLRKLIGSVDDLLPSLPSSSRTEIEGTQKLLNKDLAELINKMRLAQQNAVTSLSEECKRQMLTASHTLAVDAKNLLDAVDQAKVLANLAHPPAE
Turning to `CC(=O)c1c(O)n(C2CCCCCC2)c(=O)[nH]c1=O`, the z-score was 0.12. The same measure for `CCC(=NCCc1ccccc1)c1c(O)n(C2CCCCC2)c(=O)[nH]c1=O`: -3.36 (active); for `CN(C)c1ccc(/C=C2\CC3C4CC=C5CC(O)CCC5(C)C4CCC3(C)C2=O)cc1` (stereo not given): -0.08. The same measure for `CCC(=NCc1ccco1)c1c(O)n(Cc2ccccc2)c(=O)[nH]c1=O`: -0.23; for `O=C(COC(=O)c1ccccc1)Nc1ccc(Cl)cc1C(=O)c1ccccc1`: 0.02.
